From PubChem BioAssay (NCI) come the findings set out here.

A short description of assay [1]: NCI Yeast Anticancer Drug Screen. Data for the rad50 strain (AID 155).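 Also: 0% = growth of vehicle-only cultures of the same strain.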 The note with it: S. cerevisiae rad50 strain growth inhibition; at 50.0 µM; stronger effect = higher value. An outline of the steps:
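DNA repair mutant yeast, compound exposure, growth read-out; inhibition is taken relative to vehicle.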

Assay [2] can be described thus: NCI Yeast Anticancer Drug Screen. Data for the mec2-1 strain (AID 157). The note with it: S. cerevisiae mec2-1 strain, at 50.0 µM, stronger effect = higher value. The procedure, abridged: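 Strain: mec2-1 (DNA repair/cell cycle alteration). Compound exposure, then growth measured; inhibition expressed relative to vehicle.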
Assay [3] is described as follows: NCI Yeast Anticancer Drug Screen. Data for the sgs1 mgt1 strain (AID 161).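 Also: 0% = growth of cultures given vehicle only.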 The conditions noted are these: S. cerevisiae sgs1 mgt1 strain, at 50.0 µM, stronger effect = higher value. An outline of the steps: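 Genetically altered yeast, compound exposure, growth inhibition relative to vehicle.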
Assay [4] can be described thus: NCI Yeast Anticancer Drug Screen. Data for the cln2 rad14 strain (AID 165).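 Also: 0% = growth equal to vehicle treated cultures.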 The note with it: S. cerevisiae cln2 rad14 strain, at 50.0 µM, stronger effect = higher value. An outline of the steps:
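Compounds are applied to the cln2 rad14 yeast strain, and growth is then compared with that of vehicle-treated cultures to give inhibition.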

Assay [5] can be described thus: NCI Yeast Anticancer Drug Screen. Data for the bub3 strain (AID 167). The conditions noted are these: S. cerevisiae bub3 mutant strain, at 50.0 µM, stronger effect = higher value. The procedure, abridged: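 In this screen, a yeast mutant lacking normal mitotic checkpoint function is challenged with compound. Relative growth versus vehicle gives the inhibition value.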
Assay [6] in a line: NCI Yeast Anticancer Drug Screen. Data for the mlh1 rad18 strain (AID 175). The note with it: S. cerevisiae mlh1 rad18 strain growth inhibition; at 50.0 µM; stronger effect = higher value. An outline of the steps: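 Read-out is yeast growth inhibition, calculated against vehicle-only controls. The compound was applied to a strain engineered with DNA damage repair alterations.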

Compounds without any hit were thinned out: in the full panel of roughly 79,000, 15% have a hit. Values without a mark were called inactive. Active and inactive are the calls of the source. Rule as the data show it: active = growth inhibition above about 70%; inactive = the rest.

Turning to `Cc1cc(Cl)ccc1NC(=O)C(=O)Cc1nc2ccc(C(=O)c3ccccc3)cc2[nH]c1=O`, the growth inhibition in assay [1] was 5.15%; in assay [2] it was -4.75%; in assay [3], -4.85%; in assay [4], 22.9%; in assay [5], 26.4%; in assay [6], 7.15%.
For `COC(=O)CC(NC(=O)OCc1ccccc1)C(=O)NCC(=O)NCC(=O)O` (stereo not given), the growth inhibition in assay [1] was 15.8%; in assay [2], 12.7%; in assay [3] it was -5.65%; in assay [4], 14.3%; in assay [5] it was -4.7%; in assay [6] it was 2.5%.
As for `c1ccc(-c2ccccc2N=C2N=NN=N2)cc1`, the growth inhibition in assay [1] was -1%; in assay [2] it was -6.9%; in assay [3], 2.2%; in assay [4], -16.4%; in assay [5], -13.6%; in assay [6] it was 6.55%.
Consider `CC(NC(=O)C(NC(=O)c1ccc[n+](Cc2ccccc2)c1)C(C)C)C(N)=O` (stereo not given), for which the growth inhibition in assay [1] was 0.45%; in assay [2], 8.05%; in assay [3] it was -2.6%; in assay [4], -6.2%; in assay [5] it was -1.95%; in assay [6], 23.4%.
In the case of `O=C(c1ccccc1)C1C(C(=O)c2ccccc2)C1c1ccccc1` (stereo not given), the growth inhibition is -11.3% in assay [1]; -4.45% in assay [2]; 21.3% in assay [3]; 3.4% in assay [4]; 31.3% in assay [5]; -16.1% in assay [6].
Turning to `Cc1cc(Cl)c(Cl)cc1NC(=O)c1ccc(Cl)cc1Cl`, the growth inhibition was 2.85% in assay [1]; 6.9% in assay [2]; 1.25% in assay [3]; -0.95% in assay [4]; -1.3% in assay [5]; 17.6% in assay [6].
Regarding `CCN(CC)CCNc1c2ccc(Cl)cc2nc2c1c(C)nn2C`, the growth inhibition in assay [1] was -7.05%; in assay [2], 9.15%; in assay [3], 18.9%; in assay [4], 21%; in assay [5] it was 33.1%; in assay [6], 6.95%.
For `CCOC(=O)c1cc2c(nc1C)-c1cc(Cl)ccc1OC2OCc1ccccc1` (stereo not given), the growth inhibition is -1.65% in assay [1]; -3% in assay [2]; -21.6% in assay [3]; -3.55% in assay [4]; -12.2% in assay [5]; 4.3% in assay [6].
For `CC1CCOC(C)(Cc2ccccc2)O1` (stereo not given), the growth inhibition in assay [1] is -2.8%; in assay [2] it was -3.05%; in assay [3], -6.9%; in assay [4] it was -58.8%; in assay [5], -18.1%; in assay [6] it was -10.9%.
In the case of `S=C(S)N(Cc1ccccc1)Cc1ccccc1` (tested in a mixture with another compound), the growth inhibition was 2.85% in assay [1]; 0.7% in assay [2]; 3.7% in assay [3]; -18.8% in assay [4]; 12.8% in assay [5]; -2.05% in assay [6].
Turning to `SC(S)(Cc1ccccc1)Cc1ccccc1`, the growth inhibition in assay [1] is -6.4%; in assay [2] it was 2.2%; in assay [3] it was 16.4%; in assay [4], -9.65%; in assay [5] it was 35.1%; in assay [6], 1%.
As for `OC(COc1ccc(Cl)cc1Cl)CN1CCCC1` (stereo not given), the growth inhibition in assay [1] was 10.1%; in assay [2], 11.8%; in assay [3] it was 17.7%; in assay [4], 5.05%; in assay [5] it was -23.4%; in assay [6] it was 18.1%.
On to `O=S1(=O)C(Cl)=C(O)c2ccccc21`, for which the growth inhibition is 13.4% in assay [1]; 6.5% in assay [2]; -2.05% in assay [3]; -22.6% in assay [4]; -7.7% in assay [5]; 11.4% in assay [6].
Take `CCOc1cc2c(cnc3c4cc(OC)c(OC)cc4ccc23)cc1OC`: the growth inhibition was -8.6% in assay [1]; -15.2% in assay [2]; -13.5% in assay [3]; -6.25% in assay [4]; -17.9% in assay [5]; -16.6% in assay [6].
As for `O=C1C=C(Sc2ccccc2)c2nccc3c2c1nc1ccccc13`, the growth inhibition in assay [1] was 34.9%; in assay [2] it was 7.6%; in assay [3] it was 20.4%; in assay [4], 6.55%; in assay [5] it was 20.1%; in assay [6] it was 30%.
Consider `CCCCCC(=O)O`, for which the growth inhibition is -20.2% in assay [1]; -7.1% in assay [2]; -42.1% in assay [3]; 26.9% in assay [4]; -38.9% in assay [5]; 16.8% in assay [6].
Turning to `CC(O)(c1cccc(OCc2ccccc2)c1)c1ccccn1` (stereo not given), the growth inhibition in assay [1] was 12.3%; in assay [2] it was 0.05%; in assay [3] it was 5.7%; in assay [4], -11.4%; in assay [5], -6.15%; in assay [6] it was -7.8%.
In the case of `Cc1ccc2c(c1)-c1c3c(nn1C)-c1ccccc1SC3O2` (stereo not given), the growth inhibition in assay [1] was -0.35%; in assay [2] it was -7.75%; in assay [3], -13.1%; in assay [4] it was -3.6%; in assay [5], -5.75%; in assay [6], 9.15%.
As for `COc1ccc2ccccc2c1Cc1c(O)ccc2ccccc12`, the growth inhibition in assay [1] is 15.7%; in assay [2], -4.55%; in assay [3] it was 0.75%; in assay [4], -40%; in assay [5] it was -3.1%; in assay [6], 8%.
Consider `CCCN(CCC)CC(O)c1cccc2c1cc(Cl)c1ccccc12` (stereo not given), for which the growth inhibition is 99.6% (active) in assay [1]; 99.7% (active) in assay [2]; 99.8% (active) in assay [3]; 99% (active) in assay [4]; 91.3% (active) in assay [5]; 99.7% (active) in assay [6].
